Experimental findings from ChEMBL document CHEMBL1157539, “Thousands of chemical starting points for antimalarial lead identification” (Nature, 2010) are described below.

Holding throughout (assay type): functional
The test system of experiment [1] is Plasmodium falciparum. The experiment in a line: GSK_TCMDC: Inhibition of Plasmodium falciparum 3D7 in whole red blood cells, using parasite LDH activity as an index of growth. Test compounds present at 2uM.
Experiment [2] has as its system Plasmodium falciparum. The experiment in a line: GSK_TCMDC: Inhibition of Plasmodium falciparum Dd2 in whole red blood cells, using parasite LDH activity as an index of growth. Test compounds present at 2uM.
Experiment [3] relates to HepG2. The experiment in a line: GSK_TCMDC: Percent inhibition of human HepG2 cell line. Test compounds present at 10uM.

A word on the Inhibition: it is the share of the control response that was lost under treatment. A low value points to a response near the control.

Structures are written as SMILES.

Turning to `O=c1cc(NCCCCNCc2cccc(Cl)c2)[nH]c2ccccc12`, the Inhibition is given as 98% in experiment [1], 41% in experiment [2] and 2% in experiment [3].

Consider `CO[C@H](C)[C@H](NC(=O)[C@H](CC(C)C)[C@H](CCC(F)(F)F)N(O)C=O)C(=O)Nc1nccs1`, for which the Inhibition in experiment [1] worked out at 99%; in experiment [2] it was 96%; in experiment [3] it was 0%.

Take `Cc1ccc2[nH]c3c(c2c1)CC(C(=O)NCCC(C)C)NC31CCN(Cc2ccccc2)CC1` (centres undefined): the Inhibition in experiment [1] amounted to 95%; in experiment [2], 50%; in experiment [3] it was 15%.

As for `COc1ccc(-c2nc(NC(=O)CSc3ccccc3)sc2C)cc1`, the Inhibition in experiment [1] is 94%; in experiment [2] it was 31%; in experiment [3], 6%.

On to `COc1cncc(/C=C/c2cncc(C(=O)NCCc3ccc(Cl)cc3Cl)c2)c1`, for which the Inhibition in experiment [1] was determined as 99%; in experiment [2] it was 49%; in experiment [3], 0%.

For `CC(C)CN1CCCN(Cc2cccc(NC(=O)c3ccc(Cl)c(Cl)c3)c2)CC1.O=C(O)C(F)(F)F`, the Inhibition in experiment [1] is recorded as 91%; in experiment [2] it was 9%; in experiment [3], 10%.

In the case of `CC1CN(c2nc(NCCc3ccc(O)cc3)nc(NCc3ccccc3-c3ccc(C(F)(F)F)cc3)n2)CC(C)N1` (centres undefined), the Inhibition in experiment [1] is 100%; in experiment [2], 68%; in experiment [3], 24%.

For `CNCC(C)(C)c1nc(-c2ccc(Cl)c(O)c2)c(-c2ccncc2)[nH]1.Cl`, the Inhibition in experiment [1] is recorded as 98%; in experiment [2], 96%; in experiment [3], 46%.

Turning to `CCc1cc(=O)[nH]c(-n2nc(C)cc2NC(=O)CC(c2ccccc2)c2ccccc2)n1`, the Inhibition in experiment [1] stood at 92%; in experiment [2] it was 75%; in experiment [3] it was 37%.

With `Cl.N#Cc1cccc(NC(=O)Nc2ccc3c(c2)CCN(C2CCC2)CC3)c1`, the Inhibition in experiment [1] was 91%; in experiment [2] it was 26%; in experiment [3], 22%.

Turning to `CN(CCN1CCC(c2c[nH]c3ccccc23)CC1)C(=O)OCCCCCNC(=O)/C=C/c1ccc(Cl)c(Cl)c1`, the Inhibition was 95% in experiment [1], 44% in experiment [2] and 39% in experiment [3].

With `CNCc1ccc(CN(C)c2nc(N)c3cc(OC)c(OC)cc3n2)cc1.O=C(O)C(F)(F)F`, the Inhibition in experiment [1] was determined as 96%; in experiment [2] it was 3%; in experiment [3], 12%.

Take `COc1ccc(CN2CCC(CNCCc3ccccc3Oc3ccccc3)CC2)cc1.O=C(O)C(F)(F)F`: the Inhibition in experiment [1] is given as 85%; in experiment [2], 56%; in experiment [3], 99%.

As to `COc1cc2nc(N3CCC(CNC(=O)c4ccc(-c5ccc(O)cc5)cc4)CC3)nc(N)c2cc1OC.O=C(O)C(F)(F)F`, the Inhibition is listed as 100% in experiment [1], 78% in experiment [2] and 34% in experiment [3].

For `CC(CNC(=O)[C@H]1CNCCN1C(=O)CCCc1ccccc1)c1ccccc1.O=C(O)C(F)(F)F` (some centres undefined), the Inhibition in experiment [1] is recorded as 94%; in experiment [2], 1%; in experiment [3], 12%.

Take `Cc1onc(-c2ccccc2)c1C(=O)Nc1nc(-c2ccccn2)nc2ccsc12`: the Inhibition came to 97% in experiment [1], 78% in experiment [2] and 23% in experiment [3].

`CCCC(=O)c1cnc2cc(O)ccc2c1Nc1ccccc1C`: the Inhibition is recorded as 99% in experiment [1], 93% in experiment [2] and 14% in experiment [3].

For the compound `Oc1ccc(OCc2ccccn2)cc1`, the Inhibition in experiment [1] stood at 98%; in experiment [2], 0%; in experiment [3], 5%.

Regarding `Br.CCc1c(CCNCCCCCCNCCc2ccc(Br)cc2)ccc(O)c1O`, the values for the Inhibition in experiment [1], in experiment [2] and in experiment [3] were 95%, 1% and 11%, respectively.

With `Cl.c1ccc(CC2=NCCN2)cc1` [TOLAZOLINE HYDROCHLORIDE], the results for the Inhibition in experiment [1], in experiment [2] and in experiment [3] were 94%, 0% and 3%, respectively.

For `Cc1c(CCc2cccc(F)c2F)[nH]c2ccccc2c1=O`, the values for the Inhibition in experiment [1], in experiment [2] and in experiment [3] were 91%, 90% and 41%, respectively.

`CC(=O)Nc1ccc(CN2CCC(CNC(=O)c3cc(-c4cccc(Cl)c4)cs3)C2)cc1.O=C(O)C(F)(F)F` (centres undefined): the Inhibition amounted to 91% in experiment [1], 1% in experiment [2] and 24% in experiment [3].

In the case of `O=C(Nc1ccc(Cl)cc1)c1ccc(CN2CCCN(Cc3cccc(F)c3)CC2)cc1.O=C(O)C(F)(F)F`, the results for the Inhibition in experiment [1], in experiment [2] and in experiment [3] were 91%, 8% and 59%, respectively.

As for `COC(=O)c1ccc(NC(=O)Nc2cccc(CCNCc3ccccc3)c2)cc1.O=C(O)C(F)(F)F`, the Inhibition was determined as 96% in experiment [1], 10% in experiment [2] and 2% in experiment [3].

On to `COc1cc2nc(NCCn3ccnc3C)nc(NCCc3ccccc3)c2cc1OC`, for which the Inhibition in experiment [1] was determined as 99%; in experiment [2], 0%; in experiment [3], 21%.

Take `CCCCCc1cnc2nc(N)nc(N)c2c1C.Cl`: the Inhibition in experiment [1] is 96%; in experiment [2] it was 23%; in experiment [3] it was 64%.

`COc1cc2nccc(Nc3ccc(OCc4ccccc4)cc3)c2cc1OC`: the Inhibition is recorded as 100% in experiment [1], 99% in experiment [2] and 35% in experiment [3].

Regarding `O=[N+]([O-])c1ccccc1/C=N/Nc1ccnc2ccc(C(F)(F)F)cc12`, the Inhibition in experiment [1] is on record as 100%; in experiment [2], 36%; in experiment [3], 6%.
